Measured values: PubChem BioAssay (NCI)
The panel holds about 83,000 compounds, 20% with a hit somewhere; the sample as a whole holds those more often.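 In brief: 96-well plates, 48 h treatment, single concentration, percent growth endpoint.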 Unmarked numbers belong to inactive results. Active and inactive are the calls of the source.

system: A498 renal; assay: NCI-60 one-dose screen, 48 h (100 = growth as untreated, 0 = no growth, -100 = all killed); conditions: 10 µM unless noted
Method: Growth inhibition of the A498 human tumor cell line is measured as a screen for anti-cancer activity. Cells are grown in 96 well plates and exposed to the test compound for 48 hours. Compounds are tested at a single concentration, which is 10^-5 M for most compounds. The reported endpoint is percent growth (GI% or GIPRCNT), where numbers from 0 - 100% represent growth inhibition, and numbers from -100% - 0 represent cell death. For example, a value of 40 represents 60% growth inhibition. A value of 0 means no net growth occurred over the course of the experiment. A value of -40 indicates 40% of cells at the beginning of the experiment died by the end of the experiment. A value of -100 means all cells are dead at the end of the experiment.
NCI-60 Human Tumor Cell Lines Screen was performed using the standard one-dose NCI protocol, which is described in more detail at https://dtp.cancer.gov/discovery_development/nci-60/default.htm.
Compounds with GIPRCNT values below 10 were considered active. Activity score was based on GIPRCNT using the following formula: […]
Score is 0 for GIPRCNT values of 100 or above, 50 for GIPRCNT values of 0, and 100 for GIPRCNT values of -100.

SMILES | growth
O=S(=O)(NCCCNc1cc(-c2cn(-c3ccccc3)nc2-c2cccc(O)c2)ccn1)c1ccccc1 | 50.6%
CCOC(=O)C(Cc1cc(I)c(O)c(I)c1)NC(=O)c1ccccc1 (stereo not given) | 78.7%
CCCCCCCCCC(=O)Oc1ccc(/C(=C(/C)Cc2cccc(OC)c2)c2ccc(OCCN(C)C)cc2)cc1 | 95.8%
CCCN(CCC)CN(CCC)CCC | 91.8%
NS(=O)(=O)c1ccc(Nc2nc3n[nH]c(Nc4ccccc4)c3c(=O)[nH]2)cc1 | 88.9%
Cc1cc(Nc2nc(N3CCOCC3)nc3ccccc23)n[nH]1 | -13.4% (active)
O=C(CCCN1CCOCC1)Nc1ccc(Cn2nnc3c2C(=O)c2nnn(Cc4ccc(NC(=O)CCCN5CCOCC5)cc4)c2C3=O)cc1 | 102%
O=C1C[C@H](Sc2nc(-c3ccc(F)cc3)cc(C(F)(F)F)n2)[C@H]2CO[C@@H]1O2 | 105%
O=C1C(Cl)=C(Cl)C(=O)c2c1nc1n2CCCC1 | 76.2%
O=C1C=CC(Nc2ccccc2[N+](=O)[O-])C1Nc1ccccc1[N+](=O)[O-] (stereo not given) | 96.8%
O=C1c2ccccc2-c2nccc3cc(Cl)nc1c23 | 90.2%
CCCCCCCCCCNC(=O)CCl | 85.9%
Cc1ccc2cnc(N)c(C#Cc3cncc(C(=O)Nc4ccc(CN5CCN(C)CC5)c(C(F)(F)F)c4)c3)c2c1 | -94.2% (active)
Cc1cc(OCc2ccc(C(F)(F)F)cc2)c2c(c1)C(=O)C=C(NCCN1CCCC1)C2=O | 67.8%
CC(=O)OC1Oc2cc(C)c(C)cc2-c2oc(=O)c(-c3cc4ccc(N(C)C)cc4oc3=O)cc21 (stereo not given) | 57.8%
CC1=CC(=O)CC(C)(C)[C@@]1(O)/C=C/[C@@H](C)O | 94.1%
Cc1cc(-c2nc3ccccc3s2)ccc1NC(=O)COc1ccc(Cl)cc1 | 106%
CNCCCn1c2c(c3ccc([N+](=O)[O-])cc3c1=O)C(=O)c1cc(OC)cnc1-2 | -97% (active)
CCC(c1ccc(O)cc1)C(CC)c1ccc(O)c(F)c1 (stereo not given) | 107%
Cc1noc(C)c1-c1cc(O)cc(C(O)c2ccccc2)c1 (stereo not given) | -3.34% (active)

SMILES | growth
OC(c1cccc(C(F)(F)F)c1)c1cnccc1NC1CCCCCC1 (stereo not given) | 50.3%
COc1ccc(-c2cc(-c3cccnc3)nc3sc4c(=O)n(-c5ccc(C)cc5)cnc4c23)cc1OC | 91%
CC1=N/C(=C\c2cccc(Br)c2)C(=O)O1 | 119%
Cc1cc(=O)oc2cc(Oc3nc(-c4ccc(Cl)cc4)cn4c(-c5ccc(Cl)cc5)cnc34)ccc12 | 105%
CC1(C)OCC2OC3(C(=O)O)OC(C)(C)OC3C2O1 (stereo not given) | 93.6%
Cc1nn(-c2nc3ccccc3[nH]2)c2c1C(c1ccc3c(c1)OCO3)CC(=O)N2 (stereo not given) | -8.66% (active)
CCCCCCNC(=O)Oc1ccc(/C(=C(\C)c2ccccc2)c2ccc(OCCN(CC)CC)cc2)cc1 | 81.7%
CC/C=C\C[C@H](O)C/C=C1/C(=O)C=C[C@@H]1C/C=C\CCCC(=O)OC(C)C | 77.7%
O=C(/C=C/c1ccc(B(O)O)cc1)/C=C/c1ccc(B(O)O)cc1 | 71.1%
CCOC(=O)c1cnc2ccc(Br)cc2c1Nc1cccc(S(=O)(=O)NC)c1 | 77.7%
CCN(CC)CCC(=O)Nc1ccc(Cn2nnc3c2C(=O)c2nnn(Cc4ccc(NC(=O)CCN(CC)CC)cc4)c2C3=O)cc1 | 14.6%
COc1cc(-c2cnc3nonc3n2)c(OC)c2c1OCO2 | 88.3%
COc1cccc2c1C(=O)c1c(O)c3c(c(O)c1C2=O)C[C@@](O)(/C(C)=N/NC(=O)c1ccc(Cl)cc1)C[C@@H]3OC1CC(N)C(O)C(C)O1 (stereo not given in full) | -88.4% (active)
O=C1/C(=C/c2ccc(F)cc2)CN(C(=O)CCN2CCC(=NO)CC2)C/C1=C\c1ccc(F)cc1 | 24.9%
COc1cccc(-c2nc3sccn3c2-c2ccnc(NCCCNS(=O)(=O)c3ccc(Cl)cc3)c2)c1 | 38.7%
COc1ccc(CN2C(=O)/C(=C\c3cc(OC)c(OC)c(OC)c3)c3cc(OC)ccc32)cc1 | 38.6%
COc1ccc(/C=C2\N=C3SC=C(N)N3C2=O)cc1 | 5.67% (active)
CN(C)CC(=O)Nc1ccc(Cn2nnc3c2C(=O)c2nnn(Cc4ccc(NC(=O)CN(C)C)cc4)c2C3=O)cc1 | -91.3% (active)
CC1=C(NCCN2CCCC2)C(=O)c2c(OCc3ccc(F)c(Cl)c3)cccc2C1=O | 38.7%
COc1cc(OC)c(/C=C/S(=O)(=O)Cc2cnc(OC)c(N)c2)c(OC)c1 | -1.94% (active)
